# Data published in PubChem BioAssay (EPA / NIEHS).
# Inconclusive results are not listed. Where a structure was tested more than once in an assay, its records may differ in their call. The source made the active and inactive calls. The calls were made as follows, unless noted: active = hit-call score of the fitted dose curve at least 0.9, where 1 is the maximum; inconclusive = response in the unintended direction; inactive = score below 0.9.
# Experiments:
# [1] = Tanguay_ZF_120hpf_ActivityScore_legacy: (Legacy) Oregon State University Tanguay Lab 120 Hour Post-fertilization zebrafish Assay Score for Activity (AID 2283742);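 as to AC50: static exposure from 6 hpf until 120 hpf at 28 °C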
# Outline: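 Tropical 5D wild-type zebrafish embryos, dechorionated with pronase at 4 hpf, were exposed singly from 6 hpf to 120 hpf statically at 28C in 0.64% DMSO. Malformations and mortality were scored as binary by brightfield, with the activity score combining 18 morphology components.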
# [2] = ACEA_AR_agonist_AUC_viability: ACEA Biosciences xCELLigence Real-Time Cell Analysis on Androgen Receptor Agonism for Viability (AID 2283775);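 as to AC50: viability read 80 hours after compound addition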
# Outline: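 Real-time impedance tracking of 22Rv1 growth, readings every 5 min for 5 h then hourly; area-under-curve viability endpoint at 80 hours, relative to DMSO. Compounds at eight concentrations, 1:4 steps, top 100 uM, n = 2.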
# [3] = test system: zebrafish Estrogen Receptor (ESR2B), gene 317733; test: ATG_zfER2b_XSP1: Attagene TRANS-FACTORIAL Multi-Species (XSP1) HepG2 Assay for zebrafish Estrogen Receptor (ESR2B) (AID 2283773)
# Outline: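 HepG2 cells transiently transfected with multiple GAL4-UAS reporter units expressing chimeric zebrafish ER2b-Gal4; 24 h chemical exposure with 3 nM 6-alpha-fluorotestosterone present. Reporter mRNA measured by RT-PCR and capillary electrophoresis; gain of signal fitted versus DMSO.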
# [4] = test system: frog Estrogen Receptor (ESR2), gene 100174814; test: ATG_frER2_XSP1: Attagene TRANS-FACTORIAL Multi-Species (XSP1) HepG2 Assay for frog Estrogen Receptor (ESR2) (AID 2283774)
# Outline: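 HepG2 cells transiently transfected with GAL4-UAS multiplexed reporter units expressing chimeric NR-Gal4 proteins; reporter mRNA measured 24 h after dosing by RT-PCR, FAM labeling, HpaI digestion and capillary electrophoresis. Gain-of-signal relative to DMSO; 3 nM 6-alpha-fluorotestosterone present.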
# [5] = CEETOX_H295R_MTT_cell_viability: Viability Assessment in the CeeTox HT-H295R MTT Assay (AID 2283718; active = hit-call score of the fitted dose curve at least 0.9, where 1 is the maximum; inactive = score below 0.9;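 as to AC50: curve fitted both ways so AC50 may mark viability loss or gain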)
# Outline: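 H295R cells prestimulated 48 h with 10 uM forskolin, then exposed 48 h to test chemical (0.1% DMSO final). Viability by MTT (0.5 mg/ml, 4 h, 37 C), absorbance 570/650 nm; percent change versus DMSO, bidirectional fit.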
# [6] = test system: zebrafish Androgen Receptor (AR), gene 100005148; test: ATG_zfAR_XSP1: Attagene TRANS-FACTORIAL Multi-Species (XSP1) HepG2 Assay for zebrafish Androgen Receptor (AR) (AID 2283771)
# Outline: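 HepG2 cells were transiently transfected with a zebrafish AR-GAL4 reporter system and partially stimulated with 3 nM 6-alpha-fluorotestosterone. Reporter mRNA was measured after 24 h dosing by RT-PCR with capillary electrophoresis, and gain-of-signal was fitted relative to DMSO.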
compound,measurement,setting,value
Cc1ccccc1N,outcome,[1],inactive
same,outcome,[2],inactive
O=C(O)C(F)(F)C(F)(F)C(F)(F)C(F)(F)C(F)(F)C(F)(F)C(F)(F)C(F)(F)C(F)(F)C(F)(F)F,outcome,[1],inactive
same,AC50,[2],36 µM (active)
O=C1C2(Cl)C3(Cl)C4(Cl)C(Cl)(Cl)C5(Cl)C3(Cl)C1(Cl)C5(Cl)C24Cl (stereo not given),AC50,[1],71 µM (active)
same,AC50,[3],1.93 µM (active)
same,AC50,[4],2.24 µM (active)
same,AC50,[2],7.07 µM (active)
c1cc[c]([Hg][c]2ccccc2)cc1,AC50,[5],24.7 µM (active)
same,AC50,[2],26.6 µM (active)
C=CC(=O)OCCCCCC(C)C,outcome,[1],inactive
Oc1ccc(-c2ccccc2)cc1,outcome,[5],inactive
same,outcome,[2],inactive
CC(C)OC(=O)Nc1ccccc1,AC50,[5],2.64 µM (active)
same,outcome,[2],inactive
CCC(=O)C(CC(C)N(C)C)(c1ccccc1)c1ccccc1 (stereo not given),outcome,[1],inactive
same,AC50,[2],22.3 µM (active)
O=C(Cc1ccccc1)c1ccccc1,outcome,[5],inactive
same,outcome,[2],inactive
C[C@H]1CCCC(=O)CCC/C=C/c2cc(O)cc(O)c2C(=O)O1,AC50,[5],69.8 µM (active)
same,AC50,[2],30.3 µM (active)
same,outcome,[2],inactive
Fc1ccc(C2(Cn3cncn3)OC2c2ccccc2Cl)cc1 (stereo not given),outcome,[5],inactive
same,outcome,[2],inactive
CC(C)(c1ccccc1)c1ccc(O)c(C(C)(C)c2ccccc2)c1,outcome,[1],inactive
same,AC50,[2],10.1 µM (active)
O=C(OC1CCCCC1)c1ccccc1C(=O)OC1CCCCC1,AC50,[5],28.6 µM (active)
same,outcome,[2],inactive
CC(C)(C)CC(C)(C)c1ccc(O)cc1,outcome,[1],inactive
same,outcome,[6],inactive
same,AC50,[3],1.7 µM (active)
same,AC50,[4],2.75 µM (active)
same,AC50,[2],10.4 µM (active)
O=C(O)C(F)(F)C(F)(F)C(F)(F)C(F)(F)C(F)(F)C(F)(F)F,outcome,[1],inactive
same,outcome,[2],inactive
